Laboratory results from the supplement of paper PMC7156485.
± gives the standard deviation of the averaged measurements.

How the values were obtained:
Details in all cases: concentration: 10 µM; 24 h
HCC1569 [1] = experiment: cell number relative to DMSO (% of DMSO); higher = more cells (less growth inhibition / toxicity)
Summary of the method: (§1)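 Six fields per well were imaged at ×10 after the cells were fixed in 3.7% formaldehyde and stained with a rabbit anti-H1.0 antibody, an AlexaFluor 647 secondary and DAPI. The HCC1569 and TDF cells had been plated at 800 per well in 384-well plates (RPMI, 10% FBS) and treated in triplicate with compounds at 10 µM for 24 h at 37 °C. The values are the median of replicates of H1.0 nuclear intensity or cell number, as percent of the plate control. Smoothing for positional effects was applied to HCC1569 data.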

TDF [2] = experiment: as above
Summary of the method: as §1

TDF [3] = experiment: H1.0 immunofluorescence intensity relative to DMSO (% of DMSO); higher = stronger H1.0 induction, active = 120 or more
Summary of the method: as §1

HCC1569 [4] = experiment: H1.0 immunofluorescence intensity relative to DMSO (% of DMSO); higher = stronger H1.0 induction, active = 140 or more
Summary of the method: as §1
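Wherever H1.0 immunofluorescence intensity relative to DMSO is given: TDF is a line of transformed human dermal fibroblasts of mesenchymal origin.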
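Wherever cell number relative to DMSO is given: TDF denotes transformed human dermal fibroblasts of mesenchymal origin.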

Row | SMILES | cell number (HCC1569 [1]) | cell number (TDF [2]) | H1.0 immunofluorescence intensity (TDF [3]) | H1.0 immunofluorescence intensity (HCC1569 [4])
1 | O=C(NCCO)c1cccc(-c2cc(Nc3ccc(OC(F)(F)F)cc3)ncn2)c1 | 91.1 | 94.8 | 110 (inactive) | 119 (inactive)
2 | Oc1ccc(C=Cc2cc(O)cc(O)c2)cc1 [Resveratrol] | 79.2 ± 6.3 | 79.5 ± 4 | 99.5 (inactive) | 113 (inactive)
3 | CCCN(CCc1ccccc1)C1CCc2c(O)cccc2C1 (configuration not stated) [2-(N-Phenethyl-N-propyl)amino-5-hydroxytetralin] | 105 | 96.6 | 89.4 (inactive) | 106 (inactive)
4 | CC(=O)CC/C=C(\C)CC/C=C(\C)CC/C=C(\C)CCC=C(C)C | 100 | 96.2 | 104 (inactive) | 105 (inactive)
5 | OCCn1cc(-c2cnc3nnn(Cc4ccc5ncccc5c4)c3n2)cn1 | 99.6 | 98.7 | 99 (inactive) | 99.8 (inactive)
6 | NCCCC(O)(P(=O)([O-])O)P(=O)(O)O [Alendronate] | 106 | 102 | 94.3 (inactive) | 117 (inactive)
7 | COC(=O)C1=C(C)NC(C)=C(C(=O)OCCCN2CCC(c3ccccc3)(c3ccccc3)CC2)C1c1cccc([N+](=O)[O-])c1 (configuration not stated) [Niguldipine] | 88.2 | 99 | 98.5 (inactive) | 126 (inactive)
8 | CCCCCOc1ccccc1C(O)CC#CCCCC(=O)OC (configuration not stated) | 103 | 106 | 93 (inactive) | 89.2 (inactive)
9 | O=c1c(-c2ccc(F)cc2)c(-c2ccncc2)[nH]n1-c1ccc(Cl)cc1 [p38 MAP Kinase Inhibitor] | 102 | 111 | 95.2 (inactive) | 110 (inactive)
10 | O=C(O)C1CCCNC1C(=O)O (mixture of isomers) | 108 | 110 | 96.4 (inactive) | 96.7 (inactive)
11 | COc1ccccc1N1CCN(CCCCNC(=O)c2ccc3ccccc3c2)CC1 | 99.1 | 111 | 106 (inactive) | 97.4 (inactive)
12 | CC(C[N+](C)(C)C)OC(N)=O.[Cl-] (configuration not stated) [Bethanechol chloride] | 91.3 | 100 | 92.6 (inactive) | 99.3 (inactive)
13 | C(=Cc1ccccc1)CN1CCN(C(c2ccccc2)c2ccccc2)CC1 [Cinnarizine] | 74.9 | 74.1 | 106 (inactive) | 101 (inactive)
14 | CS(=O)(=O)c1ccc(C2=C(c3ccccc3)C(=O)OC2)cc1 [Rofecoxib] | 98.3 | 88.9 | 98.4 (inactive) | 111 (inactive)
15 | COC(=O)C1C(O)CCC2CN3CCc4c([nH]c5ccccc45)C3CC21.Cl (configuration not stated) [Yohimbine hydrochloride] | 99.8 | 113 | 93.8 (inactive) | 107 (inactive)
16 | COc1ccccc1OCC(O)CN1CCN(CC(=O)Nc2c(C)cccc2C)CC1.Cl.Cl (configuration not stated) [Ranolazine dihydrochloride] | 104 | 107 | 97.9 (inactive) | 99.9 (inactive)
17 | O=C1c2c(O)cc(O)cc2O[C@H](c2cc(O)c(O)c(O)c2)[C@H]1O | 95.8 | 99.5 | 98.9 (inactive) | 93.3 (inactive)
18 | CN(C)CCCn1cc(C2=C(c3c[nH]c4ccccc34)C(=O)NC2=O)c2ccccc21 [Bisindolylmaleimide I] | 85.8 | 80.3 | 111 (inactive) | 131 (inactive)
19 | O=c1c(O)c(-c2ccc(O)cc2O)oc2cc(O)cc(O)c12 [Morine] | 101 | 109 | 95 (inactive) | 82.4 (inactive)
20 | O=C(CCCc1ccc(-c2ccccc2F)cc1)Nc1ccc(O)cc1 [MK2a Inhibitor] | 79 | 11.1 | 157 (active) | 129 (inactive)
21 | O=c1cc(-c2ccccc2)oc2cc(O)c(O)c(O)c12 [Baicalein] | 98.9 ± 2.6 | 92.95 ± 0.67 | 93.3 (inactive) | 99.6 (inactive)
22 | CC(C)C(CO)Nc1nc(Nc2cccc(Cl)c2)c2ncn(C(C)C)c2n1 (configuration not stated) [Purvalanol A] | 68.8 ± 4.3 | 61.8 ± 9.4 | 98.3 (inactive) | 129 (inactive)
23 | CC(C)(C)n1nc(Cc2cccc3ccccc23)c2c(N)ncnc21 [PP1 Analog II, 1NM-PP1] | 82.1 | 103 | 93.1 (inactive) | 152 (active)
24 | Cc1cc(C(=O)Nc2cccc(C(=O)Nc3cccc(C(F)(F)F)c3)c2)on1 | 100 | 104 | 99.6 (inactive) | 113 (inactive)

Row | SMILES | cell number (HCC1569 [1]) | cell number (TDF [2]) | H1.0 immunofluorescence intensity (TDF [3]) | H1.0 immunofluorescence intensity (HCC1569 [4])
25 | CCC(C)C(=O)OC1CC(C)C=C2C=CC(C)C(CCC3CC(O)CC(=O)O3)C21 (configuration not stated) [Lovastatin] | 99.4 | 80.8 | 119 (inactive) | 106 (inactive)
26 | CC1CC2C3CCC4=CC(=O)C=CC4(C)C3(F)C(O)CC2(C)C1(O)C(=O)CO (configuration not stated) [Betamethasone] | 97.2 | 106 | 75.2 (inactive) | 99.5 (inactive)
27 | CCCCCCCOc1cc2c(cc1/C(C)=C/c1ccc(C(=O)O)cc1)C(C)(C)CCS2(=O)=O | 96.9 | 101 | 88.9 (inactive) | 102 (inactive)
28 | CC(C)OC(=O)CCCC=CCC1C(O)CC(O)C1CCC(O)CCc1ccccc1 (configuration not stated) [Latanoprost] | 103 | 108 | 86.7 (inactive) | 105 (inactive)
29 | CCN(CC)CC(=O)Nc1c(C)cccc1C.Cl [Lidocaine hydrochloride] | 97.3 | 101 | 89 (inactive) | 94.4 (inactive)
30 | C[N+](C)(C)CCOC(=O)CCC(=O)OCC[N+](C)(C)C [Succinylcholine] | 100 | 101 | 99.9 (inactive) | 101 (inactive)
31 | O=C1CN2Cc3c(ccc(Cl)c3Cl)NC2=N1 [Anagrelide] | 103 | 110 | 92.9 (inactive) | 98.7 (inactive)
32 | C[N+](C)(C)CCOC(N)=O [Carbamylcholine] | 103 | 107 | 93.3 (inactive) | 99.8 (inactive)
33 | C=C1C(=CC=C2CCCC3(C)C2CCC3C(C)CCCC(C)(C)O)CC(O)CC1O (configuration not stated) [1,25-Dihydroxyvitamin D3] | 104 | 106 | 95.2 (inactive) | 98.6 (inactive)
34 | COc1c2ccoc2cc2oc(=O)ccc12 [Bergapten] | 97.8 | 94 | 102 (inactive) | 99.9 (inactive)
35 | CCCCCC(O)CCCC(=O)[O-].[Na+] (configuration not stated) [5-hydroxydecanoic acid sodium] | 99.5 | 96 | 99.5 (inactive) | 114 (inactive)
36 | CC(=O)O.NC(N)=NN=Cc1c(Cl)cccc1Cl [Guanabenz acetate] | 104 | 98 | 106 (inactive) | 97.8 (inactive)
37 | CN(C)CCCCSC(=N)N.Cl.Cl | 99.3 | 106 | 93.8 (inactive) | 102 (inactive)
38 | COC(=O)c1ccc2c(c1)NC(=O)C2=C(Nc1ccc(N(C)C(=O)CN2CCN(C)CC2)cc1)c1ccccc1 [Vargatef] | 95.2 | 106 | 84.3 (inactive) | 113 (inactive)
39 | Cc1cccc(Nc2ccccc2C(=O)O)c1C [Mefenamic acid] | 104 | 107 | 104 (inactive) | 90.5 (inactive)
40 | COc1ccc(/C=C2\COc3ccc(C)cc3C2=O)cc1O | 58.1 | 28 | 126 (active) | 134 (inactive)
41 | CCC(=O)Nc1ccc2ncnc(Nc3cccc(Br)c3)c2c1 | 89.4 | 105 | 93.1 (inactive) | 128 (inactive)
42 | COc1cc(Br)c(Nc2nc(-c3c(C)nc4ncccn34)cs2)c(Br)c1 | 61.1 | 53.8 | 108 (inactive) | 199 (active)
43 | O=C1CC(c2ccc(O)cc2)Oc2cc(OC3OC(CO)C(O)C(O)C3O)cc(O)c21 (configuration not stated) [Narigenin-7-O-glucoside] | 101 | 103 | 97.8 (inactive) | 86.5 (inactive)
44 | C=CC[C@H](N)C(=O)O [L-allylglycine] | 101 | 99.3 | 95.9 (inactive) | 92.4 (inactive)
45 | CC1OC(OCC2OC(Oc3cc(O)c4c(c3)OC(c3ccc(O)cc3)CC4=O)C(O)C(O)C2O)C(O)C(O)C1O (configuration not stated) [Narirutin] | 101 | 103 | 94.7 (inactive) | 80.9 (inactive)
46 | Nc1[nH]nc2nc3ccccc3nc12 [Cdk1/5 Inhibitor] | 99.6 | 95.2 | 104 (inactive) | 113 (inactive)
47 | O=C(CO)N1CCC(c2[nH]nc(-c3ccc(Cl)cc3)c2-c2ccncn2)CC1 | 93.2 | 105 | 91.3 (inactive) | 96 (inactive)
48 | [N-]=[N+]=Nc1ccc(C(=O)CSCC(NC(=O)CCC(N)C(=O)O)C(=O)NCC(=O)O)cc1 (stereo not drawn) [S-(p-Azidophenacyl)glutathione] | 103 | 105 | 95.5 (inactive) | 79.9 (inactive)
